# Source: publication PMC4336329 (PLoS ONE, 2015)
# The whole screen tested about 310,000 compounds, of which about 14,000 (4.5%) showed an effect of 50% or more. The effect is printed as a negative number. The sample as a whole holds a higher share of strong results than the screen did.
# Target: human ether-à-go-go-related gene (hERG) potassium channel (human, UniProt Q12809)
# Experiment: primary screen, population patch clamp on CHO cells stably expressing hERG; higher = less effect of the substance
# 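Note: peak tail current of the secondary pulse compared with the same well before compound.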
# Sequence of human ether-à-go-go-related gene (hERG) potassium channel (Q12809 whole entry, looked up): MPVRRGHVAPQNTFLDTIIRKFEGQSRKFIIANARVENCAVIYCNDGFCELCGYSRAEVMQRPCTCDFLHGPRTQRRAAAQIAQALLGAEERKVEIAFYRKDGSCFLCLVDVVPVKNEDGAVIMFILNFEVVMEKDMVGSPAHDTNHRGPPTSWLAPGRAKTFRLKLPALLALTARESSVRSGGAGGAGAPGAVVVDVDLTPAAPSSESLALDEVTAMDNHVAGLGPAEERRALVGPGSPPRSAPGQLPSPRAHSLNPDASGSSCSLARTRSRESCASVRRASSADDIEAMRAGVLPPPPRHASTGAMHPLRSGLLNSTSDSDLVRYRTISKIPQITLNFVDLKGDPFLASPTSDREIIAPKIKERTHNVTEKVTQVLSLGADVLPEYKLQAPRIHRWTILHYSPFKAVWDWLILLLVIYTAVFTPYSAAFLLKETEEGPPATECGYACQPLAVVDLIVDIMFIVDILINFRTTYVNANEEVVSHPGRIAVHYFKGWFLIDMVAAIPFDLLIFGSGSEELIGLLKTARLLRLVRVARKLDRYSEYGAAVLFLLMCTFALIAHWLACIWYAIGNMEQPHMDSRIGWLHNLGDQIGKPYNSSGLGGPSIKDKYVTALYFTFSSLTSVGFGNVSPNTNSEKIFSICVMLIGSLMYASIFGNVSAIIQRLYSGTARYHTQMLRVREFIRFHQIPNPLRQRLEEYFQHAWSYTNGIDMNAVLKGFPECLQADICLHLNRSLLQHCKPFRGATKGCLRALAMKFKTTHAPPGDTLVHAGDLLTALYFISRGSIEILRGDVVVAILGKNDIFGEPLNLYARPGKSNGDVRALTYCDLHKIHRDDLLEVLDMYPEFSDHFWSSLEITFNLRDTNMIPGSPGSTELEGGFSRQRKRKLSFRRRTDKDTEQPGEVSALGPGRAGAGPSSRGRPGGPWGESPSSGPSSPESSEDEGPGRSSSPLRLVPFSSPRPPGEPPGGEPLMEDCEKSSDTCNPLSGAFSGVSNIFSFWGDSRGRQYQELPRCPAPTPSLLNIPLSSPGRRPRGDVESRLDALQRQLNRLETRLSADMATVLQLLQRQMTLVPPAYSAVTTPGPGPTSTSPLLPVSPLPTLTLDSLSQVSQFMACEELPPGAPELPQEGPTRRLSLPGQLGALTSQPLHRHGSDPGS
row,SMILES,"hERG current change (%, negative = inhibition) at 10uM [%]"
1,CC(C)N1CCN(Cc2ccc(Sc3nncn3C)o2)CC1CCO (centres unmarked),22.9
2,CCOC(=O)C1CCN(C(=O)c2cc3c(-c4ccc(OC)c(OC)c4)nn(C)c3s2)CC1,-17
3,COc1ccc(CCNCc2c(OC)ccc3ccccc23)cc1OC.Cl,-44.6
4,CCCCn1c(SCC(=O)NC(C)(C)C)nnc1-c1ccco1,-1.57
5,Cc1ccc(SCCNS(=O)(=O)c2ccc3c(c2)OCCO3)cc1,2.17
6,Cc1cc(=O)[nH]c(SCC(=O)Nc2ccc(S(=O)(=O)N3CCCCC3)cc2)n1,-6.37
7,O=C(Nc1ccc(Cl)cc1)N(Cc1cccnc1)Cc1ccco1,-63.9
8,NC(=O)C1CCN(C2=C(NS(=O)(=O)c3ccc(Cl)cc3)C(=O)c3ccccc3C2=O)CC1,-38.3
9,N=c1n(CCOc2ccccc2)c2ccccc2n1CCN1CCOCC1,-42.9
10,CCN(CC(=O)Nc1c(F)cccc1F)C(=O)C1CC1,3.28
11,O=C(CCC(=O)c1ccc(Br)cc1)Nc1ccc(F)cc1,23.7
12,O=C(NC1CCC(O)CC1)c1cccc2cccnc12 (centres unmarked),7.2
13,CCn1c(SCC(=O)Nc2ccc3c(c2)OCCO3)nnc1-c1ccncc1,0.979
14,c1ccc(Oc2ccc(-c3ccnc4ncnn34)cc2)cc1,10.7
15,N/C(=N\OC(=O)c1ccc(OCC(F)(F)F)nc1)c1ccc(Cl)cc1,19.5
16,OCCC1CN(Cc2ccccc2-c2ccco2)CCN1Cc1ccccc1 (centres unmarked),-35.7
17,CCn1c2ccccc2c2cc(CNCc3ccc(OC)cc3OC)ccc21.O=C(O)C(=O)O,-76.2
18,Cc1ccc(N(CC(=O)NC2CCCC2)C(=O)CCCC(=O)Nc2ccccn2)cc1C,2.86
19,COc1ccc(CN2CCN(S(=O)(=O)c3ccccc3)CC2)c(OC)c1.O=C(O)C(=O)O,-63.5

row,SMILES,"hERG current change (%, negative = inhibition) at 10uM [%]"
1,COc1ccc(OC)c(C(=O)NC(CC(N)=O)c2ccc(N3CCC(Cc4ccccc4)CC3)c([N+](=O)[O-])c2)c1 (centres unmarked),-5.07
2,CCN1CCN(C(CNS(=O)(=O)c2ccccc2)c2cccnc2)CC1 (centres unmarked),-39.2
3,CSc1ccc(CCNS(=O)(=O)c2c(C)[nH]c(C)c2C(=O)N2CCCCC2)cc1,-15.2
4,O=C1c2cccc3cccc(c23)C(=O)N1CCN1CCN(CC(O)COc2ccc3ccccc3c2)CC1 (centres unmarked),-11.7
5,COC(=O)c1ccc(CN2CCC(CO)(Cc3ccc(OC)cc3)CC2)cc1,-66.1
6,CCOC(=O)c1cccc(OCC(O)CNCCOc2ccccc2F)c1 (centres unmarked),-63
7,FC(F)(F)C1CCCN(c2nsc3ccccc23)C1 (centres unmarked),19.1
8,CC1CCN(C2=NC(=O)/C(=C/c3cccc(O)c3)S2)CC1,-18.5
9,O=C(Nc1ccccc1C(=O)O)c1cc(S(=O)(=O)N2CCCCC2)cs1,10.1
10,Cc1cc(C(=O)COC(=O)C2=NNC(=O)CC2)c(C)n1-c1ccc(OC(F)F)cc1,-48.4
11,c1ccc(-c2nnc3ccc(N4CCCC4)nn23)cc1,7.51
12,COc1ccc(OC)c(N2C(=O)NC(=O)C3(Cc4cc(C)ccc4N(C)C3)C2=O)c1 (centres unmarked),-5.52
13,O=C(c1cccs1)[C@@H]1[C@@H]2C(=O)N(Cc3ccc4c(c3)OCO4)C(=O)[C@@H]2C2c3ccccc3C=CN21 (some centres unmarked),-26.7
14,O=c1c(-c2nnc(SCc3ccc(Cl)c(Cl)c3)o2)cccn1Cc1ccccc1,1.6
15,COc1ccc(CCNC(=O)C2CCCCC2C(=O)O)cc1OC (centres unmarked),-2.9
16,CC(C)n1cnnc1SCC(=O)Nc1cccc(S(=O)(=O)N(C)c2ccccc2)c1,-12.4
17,CCC(=O)Nc1ccc(OCc2nc3ccccc3s2)cc1,21.1
18,COc1ccccc1N1CC(C(=O)OCc2nc(N)nc(Nc3ccccc3)n2)CC1=O (centres unmarked),-15.8
19,Cc1nnc(SCC(=O)NC2CCCCC2)s1,10.7

row,SMILES,"hERG current change (%, negative = inhibition) at 10uM [%]"
1,CCN(CC)CC(=O)Nc1c2c(nc3ccccc13)N(C)CC2.O=C(O)C(=O)O,16.5
2,CCOC(=O)C1(CC2CCCCO2)CCN(S(=O)(=O)c2ccccc2)CC1 (centres unmarked),9.64
3,Cc1cccc(CN2CCN(CC(=O)NCCCN3CCN(c4ccc(F)cc4)CC3)C2=O)c1,-69.8
4,Cc1ccc(CSCC(=O)N(C)CC(=O)Nc2c(Cl)cccc2Cl)cc1,-9.07
5,Cc1cccc(NC(=O)COc2coc(CN3CCN(c4ccccc4)CC3)cc2=O)c1,-7.9
6,COc1ccccc1NC(=O)Cn1c(CN2CCCCC2)nc2ccccc2c1=O,-43.7
7,O=C1N(Cc2cccc(Cl)c2)C[C@@H]2C[C@@H](c3cccc4cccnc34)N3CCC[C@@]123,-78
8,Nc1nc(COC(=O)CCC(=O)c2ccc(Cl)cc2)nc(Nc2ccccc2)n1,6.39
9,CN(C)S(=O)(=O)n1cnc([C@H]2c3c(ncn3Cc3ccccc3)C[C@H]3COC(=O)[C@@H]32)c1,-4.15
10,COc1ccc(NS(=O)(=O)c2cccc(C(=O)NCC(c3ccc(OC)cc3)N3CCCC3)c2)cc1 (centres unmarked),-46.7
11,O=C(CN1CCN(Cc2ccccc2Cl)CC1)N/N=C/c1ccco1,-21.8
12,O=C(NC1CCN(C(=O)Nc2ccccc2)CC1)C1CCCCC1,-7.88
13,Cc1ccc2c(c1)[nH]c1c(N3CCN(Cc4ccccc4)CC3)ncnc12,-24.5
14,O=C(NC1CCCCC1)N1CCN(c2ccc(Cl)cc2)CC1,-27.8
15,c1cnc2ccc(-c3ccc4ncccc4c3)cc2c1,-5.61
16,CCc1ccc(-c2cc3c(=O)n(CC(=O)NCCCN4CCC(Cc5ccccc5)CC4)nc(C)n3n2)cc1,2.48
17,CCCCn1c(C)c(C(=O)OCC)c2c(CN3CCOCC3)c(O)ccc21,-55.9
18,O=C1Nc2cc(C(=O)NCCCN3CCOCC3)ccc2S/C1=C/c1cccc(Cl)c1,9.36
